Measured values from the supplement of paper PMC11417369.
The full ranking holds about 25,000 sequences; the median of “ln(normalized median fluorescence intensity)” is about 9.3, and the highest 2% start at about 10. The sample holds the highest values, similar sequences and a random draw of the others, so the mix is not that of the screen.

Test system: PF3D7_0420300 AP2 domain 1 (GST-tagged)
Assay: gcPBM binding intensity (ln(normalized median fluorescence intensity)); higher = stronger DNA binding
In short: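 Binding intensity values are the highest Masliner-normalised natural-log median intensity among replicate spots of either probe orientation. The binding step lasted 1 h in 1× PBS with 1% milk, 0.2 mg/ml BSA, 0.5% salmon testes DNA and 0.03% Triton X-100, using GST-tagged P. falciparum DNA-binding domains expressed in E. coli on an Agilent 4 × 180k array of primer-extended double-stranded 36-bp intergenic genomic probes plus negative controls. Alexa488 anti-GST antibody and a 488 nm scan detected bound protein.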

| Sequence | gcPBM binding intensity (ln) |
| --- | --- |
| TTTTCCCTTACAGAAAAAAAAAAATTCCTAACCCCG [CACACA_negctrl_site650] | 9.03 |
| CATAATACAGATAACACACACAATTATACATAAAAT [CACACA_site5742] | 10 |
| AAAAAAAAAAGACACACACACACAAATACATACACA [CACACA_site6472] | 10.1 |
| GGGAAATATTGAAACACACACGAACGCACGTATTTC [CACACA_site6258] | 9.54 |
| AATAAAAAGGAACACACACACACACCGATATATATA [CACACA_site5895] | 10.2 |
| TCTCATAGTAAACACACACACACACCCACATATATA [CACACA_site5034] | 10.3 |
| TGAGATAACAAAAGTTGTACTTTTTTTTTTTTTTTT [XGTACX_site3004] | 8.89 |
| AAGGGGTAAAGAAAAACACACAAAAAATAAAAATAT [CACACA_site361] | 9.65 |
| AAAAAAAATATGAAAACACACATATATAAATAAATA [CACACA_site113] | 9.55 |
| TTGTTTTGCTAAAAATGTACTCTATATAAAAGCTTT [XGTACX_site4027] | 8.98 |
| ATGGATTATACGTGCACACATATATACCAATAAATA [CACACA_site4524] | 9.43 |
| CACAAATATACAAATACACACAAATATACACATATA [CACACA_site7176] | 9.77 |
| AAAAAAAAAAAAAATACACACACACCGATATATATA [CACACA_site8142] | 10.1 |
| ATTATTAAGTTTCACAAGAACATTGTTAACAATTTT [CACACA_negctrl_site1128] | 9 |
| CTCAATATTATTACTACACACAAATTAAAATTTTCC [CACACA_site4203] | 9.45 |
| ATAATGAAAACAAGCACACATACATAAAATAAAATA [CACACA_site3257] | 9.86 |
| CAACAAAATAAACACACACACACAAACACAAAAAAA [CACACA_site5806] | 10.3 |
| AAAAAAAAAAAATATACACACACACCGACACATAAA [CACACA_site9270] | 10.1 |
| ACAAAAAAAAAAAAAAAAAGAAGAATATATCTATAT [CACACA_negctrl_site759] | 9.16 |
| AATATATAAGCTGTTCTATTCAAGAATTATATCTTA [CACACA_negctrl_site270] | 9.06 |
| AAACTTGTAAGAAACACACACACACGCATATAAATA [CACACA_site6518] | 10 |
| TTTTTTATTTTAATGTATTATTTTTATGTAATATAT [GTGCAC_negctrl_site391] | 9.23 |
| TAAACACCCATACATACACACATACATACACCCATA [CACACA_site5125] | 9.58 |

| Sequence | gcPBM binding intensity (ln) |
| --- | --- |
| TATAGATACATATACACACACACACCGACATATATA [CACACA_site9138] | 10.3 |
| TATATATTATATATATGTACTTATTCATATATATAA [XGTACX_site3860] | 9.06 |
| TATAATCCATAAGAAGCACACACATATATATATATT [CACACA_site8394] | 9.76 |
| TATATATTGCCCTTCACACACACACCCATATATATA [CACACA_site2493] | 10.2 |
| AAATATTATACAAAAAAAAAAAAAAAAAAAATATAT [CACACA_negctrl_site52] | 9.39 |
| AAAAAAAAAAAAAACACACACACAAATACAAATACA [CACACA_site414] | 10.1 |
| GGAAACAAAAAATATATACACACTAATCATAAAAAA [CACACA_site7890] | 9.52 |
| AAATTAAAAAAAAATAAATAAAAAAAAAAAAAAAAT [CACACA_negctrl_site1611] | 9.35 |
| AACAAACACGGACACACACACACACTAGAATGATTA [CACACA_site5364] | 10.2 |
| TACTAGCAAATACATACACACACACCCATATACATA [CACACA_site9163] | 10.1 |
| ATTTAGAAAAAATATACACACAGCCTAAACATGCAT [CACACA_site4067] | 9.64 |
| AGAAAGATGCAAGAAACATGCAAAAAAAAAATTTCT [TGCATGCA_site725] | 9.15 |
| CCATAAAACTATAATACACACATATAGATTAACATA [CACACA_site7849] | 9.7 |
| AAAAAAATATATTCCTAATTTATGATTAAAAGGAAT [CACACA_negctrl_site751] | 8.98 |
| TGTTACATAAAATGCACACTTTCAAATATGCTAATA [CACACA_site2925] | 9.05 |
| TAAATTAAAAAAAATACACACACACCGACACATATA [CACACA_site9084] | 10 |
| CATATAAAAAATATGGTGCAGTTTTTTTTTTTTTTT | 9.1 |
| AAAATAAAAAGAAAAAGAAAAAAGGGGGGGTAGGGG [CACACA_negctrl_site1048] | 10.2 |
| AACAAACACAGACACACACACACACTAATATGATTA [CACACA_site8770] | 10.2 |
| CACTAAAATAAACACACACACACACCGATATATATA [CACACA_site9379] | 10.3 |
| AATATTTATTTTATATGTACATAATTTATTTTTAAT [XGTACX_site776] | 9.26 |
| TACATACATACATACACACACACATATATATACATA [CACACA_site853] | 10.1 |
| TAATTTCTTTAGGGGGTGCTTTTATAGTTTTTATTA | 10.1 |

| Sequence | gcPBM binding intensity (ln) |
| --- | --- |
| AAAAAAAATTCACACTGTACAAAAGCATAAATAAAC [XGTACX_site5408] | 9.75 |
| TATAATCATATTAAGGGTACATATGTGTAAATATTT [XGTACX_site6018] | 9.23 |
| ACCATACATACATACACACACACACGCATATTTATA [CACACA_site7386] | 10.4 |
| AAATATATTATAAATTGTACGTTTATATATATTATT [XGTACX_site5110] | 9.35 |
| AATATAAGCAAATACACACACACATATAAATATGTA [CACACA_site7741] | 10.2 |
| TTGCATATTTCTAATTGTACATTATTTTATTTTATA [XGTACX_site8451] | 9.45 |
| ATATCTTATGTTATCACACACACACGCACAAAACAG [CACACA_site6800] | 10.2 |
| AACAGACATACATACACACATACATACAGACATACA [CACACA_site1942] | 9.9 |
| GTTTGGTGGTGTTTTGGTACGTACGGGGGTGTATGT [XGTACX_site1211] | 10.1 |
| AAAAAAAAAAAAAACACACACACACCCATACACATA [CACACA_site2860] | 10.1 |
| TAAATACAGAAACACACACACAAATATATACATACA [CACACA_site2880] | 10.1 |
| TTATTTAAACAAATCACACACAAATATATATACATA [CACACA_site2019] | 9.71 |
| CGCACCCACAGACACACACACACATATATATATATA [CACACA_site2202] | 10.2 |
| AAATAATTTGTTGACACACACACACCCATACATATA [CACACA_site2285] | 10.2 |
| AGAATAAAAAGGAACACACACACACGCATATAAATA [CACACA_site7659] | 10.3 |
| TAAATAAATTATTTTCGTACTTATTTATTTTAATTA [XGTACX_site283] | 9.03 |
| ATAAAGAAAATATGGAGTACATTTATATCCAATATA [XGTACX_site3085] | 9.17 |
| ATTATATTATATTATACATGCATAATATTATATAAA [TGCATGCA_site647] | 9.17 |
| TATATACAAAAAATATGTACATATATATATATATAT [XGTACX_site3497] | 9.21 |
| TATATTGCCCTTCACACACACACATATATATATATA [CACACA_site2492] | 10.3 |
| AAAAAAAAGAAAAACACACACATATATATATAGAAT [CACACA_site1006] | 10.2 |
| TTTAATTTTTATATAACACACATATTGTAATTATGT [CACACA_site4566] | 9.38 |
| TAAAAGAAATAATATACACACATATATAAAAATAAA [CACACA_site1329] | 9.6 |

| Sequence | gcPBM binding intensity (ln) |
| --- | --- |
| TATGCAAGGAACCACACACACACACCCAAATGTATA [CACACA_site750] | 10.1 |
| TATATTAAAAAAAAATGTACATATATATAATATATA [XGTACX_site1935] | 9.19 |
| ATAGAAGCTGTTGACGAAGAAAAAAAAAAAAAAAAA [CACACA_negctrl_site110] | 8.56 |
| CACAGACACGGACACACACACACACCCAGACACATA [CACACA_site4357] | 10.2 |
| AAGGATCACGCACAAACACACATATTTATATTTATA [CACACA_site6405] | 9.47 |
| TATACACCCGGACACACACACATATATATATATATA [CACACA_site5030] | 9.94 |
| AAAAAAAAAAAAAAATACAAGCACATTTATATAAGC [GTGCAC_negctrl_site695] | 9.46 |
| CACGCATACAGACACACACACACACCCATATATATA [CACACA_site636] | 10.2 |
| TATATAAACACGTACACACACATATAGGTATTTATA [CACACA_site7615] | 9.97 |
| AGTATACGCAGACACACACACACATATATATATATA [CACACA_site1735] | 9.98 |
| TATTTTTAATAAAAACGTACGGAATACAAAAAAAAT [XGTACX_site3477] | 9.4 |
| AAAAAAAAAAGACACACACACACACGCATATACATA [CACACA_site7289] | 10.2 |
| ATTATATATATTTATGCACACAAAATATATTATATA [CACACA_site9244] | 9.29 |
| TTTTCTTTCTTGTTTCGTATATTATAAAAAAAAAAG [CACACA_negctrl_site854] | 8.96 |
| TTCATTCATTTTATTACACACAAAAAAAAAAAAAAA [CACACA_site3680] | 9.07 |
| AAAAAAAAAAAACATACACACAAATATATACATACA [CACACA_site4011] | 9.89 |
| AAAAAAAACAGACACACACACACATATACATACATA [CACACA_site2665] | 10.2 |
| AAAAGAGAAATGGGCACACACACACCGATTATATAT [CACACA_site4942] | 10.2 |
| TATATATATTTATGCACACAAAATATATTATATAAT [CACACA_site5955] | 9.27 |
| AAAAAAAAAAAACACACACACACACTAATATATAAA [CACACA_site8302] | 10.2 |
| AAATAAAAAACAGTGGCACACATTATGTATCCACCT [CACACA_site3756] | 9.32 |
| GTATATAGTATGTAGAGTACTAATTTCCATATGTTC [XGTACX_site7816] | 9.25 |
